The sample as a whole holds a higher share of hits than the screen did.
Dicer inh: inhibitors of Dicer pre-microRNA processing, primary screen, biochemical, cat-ELCCA, chemiluminescence; 6% of 47,000 active; Endoribonuclease Dicer (Homo sapiens), Q9UPY3; cat-ELCCA pre-miR-21 Dicer processing; stronger effect = higher value; z-score at 25 µM; in the data active = z-score above about 3, passing the limit was not always enough;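 also: plate controls were vehicle for no effect and no enzyme for full effect; higher signal means more uncleaved substrate so more Dicer inhibition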
Active calls of the source: *.

SMILES | Dicer inh
O=C(Oc1ccc(OC(=O)c2ccco2)c(Cl)c1)c1ccco1 | 7.4*
CCOC(=O)c1c(C)n(C)c2ccc(OCC(O)CNC3CCCCC3C)cc12 (stereo unspecified) | 0.72
Cc1cc(C)c(S(=O)(=O)N(C(=O)c2cccnc2)c2ccc3oc(=O)sc3c2)cc1C | 11*
COCn1c(COc2ccc3ccccc3c2)nc2ccccc21 | 1.4
CC(=O)CSc1nc(SCC(C)=O)c2c3c(sc2n1)CCC3 | -0.68
CCn1c(N2CCOCC2)nc2c1c(=O)[nH]c(=O)n2C | -0.43
CCCC(=O)c1cc2cc(Br)ccc2oc1=O | -0.31
COC(=O)c1cc(S(=O)(=O)N2CCN(c3c(Cl)cncc3Cl)CC2)oc1C | 0.3
O=C(CSc1nnnn1-c1ccccc1)N1c2ccccc2Sc2ccccc21 | -0.26
O=c1oc(/C=C/c2ccco2)nc2ccccc12 | 18*
CCOC(=O)Cc1csc(=S)n1-c1ccc(OC)cc1 | 1.2
COc1ccccc1C(=O)Oc1ccc2c(=O)c(Oc3ccccc3Br)coc2c1 | 2.2
COc1cc(C2C(C(=O)OCC3CCCO3)=C(C)NC3=C2C(=O)CC(c2cccs2)C3)ccc1O (stereo unspecified) | 1.9
O=C(O)CSCC(=O)Nc1ccccn1 | 8.4
CCc1n(CC)c2ccccc2[n+]1CC(O)COc1ccc(F)cc1 (stereo unspecified) | 5*
COc1ccccc1Nc1nc(Nc2ccccc2OC)nc(N2CCOCC2)n1 | 0.22
C/C(=N\NC(=S)NC(C)(C)C)c1cc(F)ccc1O | 1.1
C/C(=N\Nc1c(Cl)cc(Cl)cc1Cl)c1ccc(C#CC(C)(C)O)s1 | 3.2*
O=C1SC(Nc2ccccc2Br)C(=O)N1c1ccccc1 (stereo unspecified) | -0.13
O=C(O)c1ccccc1SCc1cccc(C(F)(F)F)c1 | 0.44
C=CCN1C(=O)C2(/C(=C(/O)c3ccc(OCC)cc3)C(=O)C(=O)N2CCN(C)C)c2ccccc21 (stereo unspecified) | -0.01
COc1ccc(C2/C(=C(/O)c3ccc(C)cc3)C(=O)C(=O)N2CC(C)O)cc1OC (stereo unspecified) | -0.96
O=C1SC(Nc2cccc(F)c2)C(=O)N1c1ccccc1 (stereo unspecified) | 7.3*
CCC(Sc1nnc2c3ccccc3n(C)c2n1)C(=O)Nc1nnc(C)s1 (stereo unspecified) | -0.49
Cc1nc(-c2ccc(S(=O)(=O)Oc3ccc(Cl)cc3)s2)cs1 | -0.88
SMILES | Dicer inh
O=C(O)C12CCC(C(=O)O)(CC1=O)C(=O)C2 | -0.91
CCOC(=O)NC(NC(C)c1ccccc1)(C(F)(F)F)C(F)(F)F (stereo unspecified) | -0.53
Cc1nc(C)c(Oc2ccc(Cl)cc2Cl)c(NCc2ccc(Cl)cc2)n1 | -0.55
Cc1cc(C)c(CSC2=NCCN2)c(C)c1CSC1=NCCN1 | -3.8
CNC(=S)N(C)NC(=S)Nc1cc(Cl)cc(Cl)c1 | 0.59
O=C(O)[C@@H]1CS[C@H](c2ccccc2)N1 | 2.4
Clc1cccc(Nc2nc(-c3ccncc3)nc3ccccc23)c1 | 2.6
CCOc1cc(N2CCOCC2)c(OCC)cc1NS(=O)(=O)C(C)C | 1.4
COc1ccc(OCc2nc3ccccc3n2CCOc2ccccc2)cc1 | -0.12
CCC(CO)NC(=O)c1cc2c(n(-c3ccc(Cl)cc3)c1=O)CC(C)(C)CC2=O (stereo unspecified) | 1.1
CCCSc1ccc2c3c(cccc13)C(=O)N(c1ccccc1)C2=O | -1.1
CC(C)n1c(SCc2ccccc2F)nc2c1c(=O)n(C)c(=O)n2C | -0.32
COc1ccccc1CNc1ncc(-c2cccc(Br)c2)n1C | -0.18
N#CC1=C2N=C(N)c3ccccc3N2C2=C(C(=O)CC(c3ccccc3)C2)C1c1ccc2c(c1)OCO2 (stereo unspecified) | 3.4*
COc1ccc(CN(Cc2ccc(OC)cc2)C(=O)Nc2ccc(Cl)cc2)cc1 | -0.18
Cc1cc(C)nc(N2N=C(CSc3nnnn3-c3ccccc3)CC2=O)n1 | -1.5
COc1ccc(N2CCN(C(=O)c3cc4n(n3)C(C(F)(F)F)CC(c3ccco3)N4)CC2)cc1 (stereo unspecified) | 0.83
CC1=C(C)CC2C(=O)N(c3ccc(N(C)C)cc3)C(=O)C2C1 (stereo unspecified) | 0.61
COc1ccc(-c2cn3c4ccccc4nc3n2CCCN2CCOCC2)cc1 | 3.6*
O=C(O)Cc1csc(Nc2ccccc2)n1 | 2.3
Nc1nc(SCC(=O)c2ccc(Cl)cc2)nc2sc3c(c12)CCCCC3 | -1.4
CCCCCc1c(O)nc(SCCN2CCOCC2)n(-c2ccccc2)c1=O | 3.3*
Cc1ccsc1/C=C/c1ccnc(SCC(=O)Nc2ccc(C(C)C)cc2)n1 | -0.39
O=C(NC1CC1)c1cc2n(n1)C(C(F)(F)F)CC(c1ccco1)N2 (stereo unspecified) | -0.56
COc1cc2nc(-c3ccc(C)cc3)oc(=O)c2cc1OC | -1.4
SMILES | Dicer inh
CC(C)OC(=O)c1cccc(C(=O)OC(C)C)n1 | 1.7
CCOC(=O)Oc1ccc2c(=O)c(Oc3ccc(C(C)(C)C)cc3)coc2c1 | 1.5
Cc1ccc(C2Nn3c(nnc3-c3ccccc3)SC2C(=O)N2CCOCC2)cc1 (stereo unspecified) | -0.66
CNS(=O)(=O)Cc1ccc([N+](=O)[O-])cc1 | -1.9
CCOC(=O)c1c(N=Cc2ccccc2[N+](=O)[O-])n[nH]c1C | 3.7*
CC1(C)CC(=O)C2=C(C1)Nc1ncnn1C2c1cccc(O)c1 (stereo unspecified) | -0.16
CC(C)C[C@H](NC(=O)[C@@H](O)[C@H](N)Cc1ccccc1)C(=O)O | -4.4
Cc1onc(-c2c(Cl)cccc2Cl)c1C(=O)OC(Cc1ccccc1)C(F)(F)F (stereo unspecified) | -0.42
CCN(CC)CCNc1nc2c(c(=O)[nH]c(=O)n2C)n1Cc1ccc(Cl)cc1 | -3.5
O=C(c1ccccc1)N1CCN(C2=NS(=O)(=O)c3ccccc32)CC1 | 7
CCOC(=O)c1c(NC(=S)N2CCN(C)CC2)sc(C)c1C | -1.9
COc1cccc(-c2cnc(NCc3ccc(Br)cc3)n2C)c1 | 0.77
CCOC(=O)CN(C(=O)COc1nc(-c2ccccc2)cc(C)c1C#N)c1ccc(C)cc1 | -3.2
CCN1C(=O)C2(/C(=C(/O)c3ccccc3)C(=O)C(=O)N2CCCN(C)C)c2ccccc21 (stereo unspecified) | 3.6*
NC(N)=NCCCC(NC(=O)c1ccccc1)C(=O)O (stereo unspecified) | 0.3
Cc1csc(NC(=O)COCC(=O)O)c1-c1nc2ccccc2s1 | 1.3
CCOC(=O)CN(C(=O)COc1nc(-c2ccccc2)cc(C)c1C#N)c1ccccc1C | 3.5*
COc1ccc([N+](=O)[O-])c(SC(C)C(=O)O)n1 (stereo unspecified) | 0.05
CCCSc1nnc2c(n1)OC(C)=Nc1ccc(Br)cc1-2 | 3.7*
COc1ccc(NS(=O)(=O)c2cccc(S(=O)(=O)c3ccc(Cl)cc3)c2)cc1 | 3.4*
O=C1C2C(c3ccccc3)OC3(C(=O)c4ccccc4C3=O)C2C(=O)N1c1ccccc1 (stereo unspecified) | 0.05
Cc1ccc(-c2nc3ncccc3o2)cc1N | -0.93
CCOc1ccc(C2c3c(oc4ccccc4c3=O)C(=O)N2c2ccc(C)cn2)cc1 (stereo unspecified) | 3.6*
Cc1cc(S(=O)(=O)Nc2cccnc2)c(C)cc1Cl | -0.28
Cc1nc2ccc(Br)cc2c(C(=O)O)c1I | 1
SMILES | Dicer inh
Cc1nc(Nc2nc3ccccc3s2)[nH]c(=O)c1Cc1ccccc1 | -0.29
CCOC(=O)CSc1nc2sc3c(c2c(=O)n1-c1ccccc1)CCN(C)C3 | 2.5
COC(=O)c1csc2c(C(F)(F)F)cc(N3CCN(C(=O)c4cccs4)CC3)nc12 | 0.81
CCOC(=O)/C=C(\C)Nc1ccc(OC)cc1 | 0.16
COc1cc(C2c3c(oc4ccc(F)cc4c3=O)C(=O)N2Cc2ccc(C)cc2)ccc1O (stereo unspecified) | 4.8*
COC(Cn1c(SCc2ccccc2)nnc1-c1ccccc1)OC | 1.8
CCSc1nc2ccccc2nc1SCC | -0.16
O=C(Oc1cccc2cccnc12)c1ccco1 | -2.4
O=C(O)c1ccc(Nc2ncnc3ccc(Br)cc23)cc1 | 4.9*
O=C(CCc1ccccc1)NNc1ccc(F)cc1F | -1.4

Source: PubChem
